# Compounds with a hit are over-represented: about 3.8% of the library has one in this group of screens.
# FBA Mtb inh: inhibitors of M. tuberculosis fructose-bisphosphate aldolase | P9WQA3 | purified M. tuberculosis FBA, fluorescence read-out | inhibition, % at 1 µM | 360,000 compounds, 2.3% hits | AID 588726; in the data active = inhibition above about 27%;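 also: 0% = vehicle and 100% = reference inhibitor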
# Target sequence (P9WQA3 whole entry, looked up): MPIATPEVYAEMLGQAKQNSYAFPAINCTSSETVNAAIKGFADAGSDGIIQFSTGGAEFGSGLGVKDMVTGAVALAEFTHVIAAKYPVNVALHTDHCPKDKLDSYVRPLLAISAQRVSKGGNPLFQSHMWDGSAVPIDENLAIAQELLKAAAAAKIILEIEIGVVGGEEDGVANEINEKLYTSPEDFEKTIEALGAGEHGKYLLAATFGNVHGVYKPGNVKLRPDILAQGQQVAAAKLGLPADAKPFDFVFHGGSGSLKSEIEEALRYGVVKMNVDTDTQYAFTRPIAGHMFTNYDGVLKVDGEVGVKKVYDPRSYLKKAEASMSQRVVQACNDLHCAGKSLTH
# GDH-TPI counter: GDH-TPI coupled enzyme inhibition counter-screen; GDH-TPI coupled enzyme counterscreen, NADH absorbance; 360,000 compounds, 1.2% hits; inhibition, % at 4.8 µM; AID 588335; in the data active = inhibition above about 30%;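 also: 0% = DMSO wells and 100% = wells lacking the enzyme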
# PrP 5UTR inh: suppresses PrP 5' UTR mRNA reporter expression; 340,000 compounds, 0.35% hits; inhibition, % (test concentration not listed); cell-based PrP 5' UTR mRNA reporter, plate reader; AID 488862; in the data active = inhibition above about 52%; also: 0 = median of the neutral control wells
# PrPC surface inh: cell surface PrPC inhibition, primary TR-FRET screen; 370,000 compounds, 0.43% hits; inhibition, % at 13.8 µM; TR-FRET read-out; AID 720596; in the data active = inhibition above about 24%; also: 0% = median of the test wells and 100% = reference compound wells
# Yp Topo-I inh: inhibitors of Yersinia pestis topoisomerase I; activity, % at 10 µM; 360,000 compounds, 0.064% hits; Y. pestis Topo-I cleavage product accumulation, plate reader; in the data active = activity above about 50%, passing the limit was not always enough
# Mtb hypoxia rep: inhibitors of hypoxia-regulated fluorescent reporter in Mycobacterium tuberculosis; M. tuberculosis hypoxia-regulated fluorescent reporter, fluorescence; fluorescence inhibition, % (concentration not given with the values); 300,000 compounds, 0.1% hits; AID 1159583; in the data active = fluorescence inhibition mostly above about 23%, no sharp cut-off; inactive = mostly below about 17%
# The depositor's hits bear a star; / = not tested or not shown; + = active, no number.
SMILES,FBA Mtb inh,GDH-TPI counter,PrP 5UTR inh,PrPC surface inh,Yp Topo-I inh,Mtb hypoxia rep
CCCCc1cc(=O)oc2cc(OCC(=O)N3C[C@H]4C[C@@H](C3)c3cccc(=O)n3C4)ccc12,6,13,-26,5,10,/
COc1cc2c(cc1OC)C(C)N(C(=O)c1cccs1)CC2 (stereo unspecified),-1,-6,-24,-2,7,4
COc1cc(/C=C/C(=O)c2ccc3c(c2)OCO3)cc(OC)c1OC,0,10,-10,/,18,16
COC1C(OC(=O)/C=C/C=C/C=C/C=C/C(=O)O)CCC2(CO2)C1C1(C)OC1CC=C(C)C (stereo not drawn) (tested in a mixture with another compound),-1,64*,18,-6,19,/
C=CCN1C(Cc2ccccc2)COCCS1(=O)=O (stereo unspecified),/,/,/,/,/,20
CCN(CC)CCCNc1ccc(-c2nnc(-c3ccc(OCC(C)C)cc3)o2)cn1,+,24,-22,-13,-10,/
N#CC1=C2Sc3ccccc3N2CCCC1=O,-2,34*,-37,3,5,7
Cc1ccc(-c2cc(C(=O)O)c3ccccc3n2)s1,+,15,-17,-2,9,-4
O=C(Nc1ccc(F)cc1)c1ccc(C(=O)N2CCOCC2)cc1,-4,-8,-14,-4,-2,9
C=CCn1c(=NC(=O)c2cccc(N3C(=O)CCC3=O)c2)sc2cccc(OC)c21,3,42*,-28,4,19,9
CNC(=O)C1CCN(S(=O)(=O)c2c(C)noc2/C=C/N(C)C)CC1,-4,35*,-11,-3,-5,-9
CCc1cc(=O)oc2cc(C)cc(OCc3nn[nH]n3)c12,119*,9,-34,3,-7,/
CC(=O)c1ccc(NC(=S)NNC(=O)c2ccncc2)cc1,1,32*,-22,-6,0,/
Cc1cc(C)cc(Cn2c3ccc(NC(=O)NCc4ccc(F)cc4)cc3c(=O)n2C)c1,133*,8,/,12,34,/
COc1cc2sc(-c3ccc(S(C)(=O)=O)cc3)c(-c3ccc4c(c3)OCO4)c2cc1OC,32*,16,-16,-10,30,-10
CNC(=O)c1[nH]cnc1C(=O)NC(Cc1ccccc1)C(=O)OC(C)(C)C (stereo unspecified),/,/,/,/,/,4
Cc1cc(=O)oc2cc(NC(=O)c3ccccc3C(=O)O)ccc12,+,19,-18,8,4,17
Cc1ccc(Nc2nc(NCC3CCCO3)nc(N)c2[N+](=O)[O-])cc1 (stereo unspecified),9,25,-67,-6,-1,-1
Cc1ccc(S(=O)(=O)c2c(N)n(/N=C/c3ccco3)c3nc4ccccc4nc23)cc1,16,23,5,-1,8,/
Cc1c(CCC(=O)O)c(=O)oc2cc(OCc3ccccc3F)ccc12,121*,18,-22,2,3,7
O=C(N/N=C/c1c(Cl)nc2ccccn2c1=O)c1cccnc1,17,31*,-1,0,0,/
Cc1ccc(C=NNC(=O)c2cccc(S(=O)(=O)N3CCOCC3)c2)o1,/,/,/,/,/,10
Cc1onc(-c2ccccc2Cl)c1C(=O)Nc1cccc(-c2cn3cccnc3n2)c1,128*,31*,-3,/,-1,7
COc1cc2cc(C(=O)N/N=C/c3ccccc3Cl)[nH]c2cc1OC,3,47*,19,-3,0,/
Cc1cc(N/N=C/c2ccc(O)cc2O)nc(N2CCOCC2)n1,-8,69*,-11,-6,-12,/
COC(=O)C1=C(C)NC(C)=C(C(=O)OC)C1c1cn(-c2ccccc2)nc1-c1ccco1,22,34*,-8,12,0,4
Cc1ccc(S(=O)(=O)Nc2ccc3c(c2)CC(=O)N(C(C)CO)CC(C)C(CN(C)Cc2ccc(-c4ccccc4)cc2)O3)cc1 (stereo unspecified),/,/,/,/,/,-3
CC(C)Cn1c(N)c(S(=O)(=O)c2cccs2)c2nc3ccccc3nc21,142*,23,-3,5,2,-1
C/C(C=NNC(=O)Cn1nc(C)cc1C)=C/c1ccc(C(C)C)cc1,/,/,/,/,/,2

# Source: PubChem
